Source: PubChem BioAssay AID651739 (Broad Institute, 2012)
The whole screen tested about 5,600 compounds, of which about 4,100 (73%) were called active. Another 4% or so got no clear call; they are omitted. So high a share suggests a set chosen from earlier hits. Only a sample is shown. Unmarked numbers belong to inactive results.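 The calls were made as follows: active = mean replicate inhibition above about 95% and at least 55% of replicates individually reaching it (limit read from the data); inconclusive = only one of the two criteria is met; inactive = neither criterion is met.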

test: T. cruzi intracellular proliferation inhibitors, confirmation, cell-based, NIH3T3 host, beta-gal parasite, luminescence, cherry-pick (AID 651739); settings: T. cruzi beta-gal in NIH3T3, GalScreen luminescence, 90 h; at 8.35 µM; hits give high values

SMILES | inhibition
COc1ccc(-c2ccc([C@H]3[C@H](CO)N4CCCCN(C(=O)Cc5ccncc5)C[C@@H]34)cc2)cc1 | 89.1%
O=C(Cc1ccccn1)N1CCCCN2[C@@H](CO)[C@@H](c3ccc(C#Cc4ccccc4)cc3)[C@@H]2C1 | 112% (active)
COc1ccc(C#Cc2ccc([C@H]3[C@H](CO)N4CCCCN(C(=O)Cc5ccccc5)C[C@@H]34)cc2)cc1 | 95.6% (active)
C/C=C/c1ccc([C@H]2[C@H](CO)N3CCCCN(C(=O)Cc4ccncc4)C[C@@H]23)cc1 | 99.2% (active)
O=C(Cc1cccnc1)N1CCCCN2[C@@H](CO)[C@H](c3ccc(C#CC4CCCC4)cc3)[C@@H]2C1 | 103% (active)
